This is an account of results in ChEMBL document CHEMBL3988442, “University of Dundee, Small-Polar-MMV Screening Library” (2021).

Hit rate of the full screen: of about 48,000 compounds, about 13,000 (27%) showed an effect of 50% or more. This is one part of the list.

The subject of this assay is Wolbachia pipientis. Description: Anti-Wolbachia Cell-Based Screen. Details: scale not given: in the data most compounds retested in dose-response had high values. The following applies: 5 µM. Type of assay: functional.
Regarding `Cc1ccc(CN2CC[C@H]3CO[C@H](CN(C)C)[C@H]3C2)o1`, the “Percent Effect” value is -4.083%.
With `c1nc2c(c(NC3COC4(CCCC4)C3)n1)CCNCC2` (centres undefined), the “Percent Effect” value was determined as 100.1%.
In the case of `COc1ccc2c(c1)OC1(CCN(Cc3ccc(C)cc3)CC1)CC2=O` it was 104.7%; in that of `COc1ccc(-c2nc(C3(NC(=O)OC(C)(C)C)CCC3)no2)cn1`, 3.682%; in that of `COc1cccc(OC)c1CN1CC(=O)N(c2ccc(C)cc2)CC1C` (centres undefined), 7.242%.
In the case of `CC(C)N(C)S(=O)(=O)N(C)Cc1cnn(C)c1`, the “Percent Effect” value is -10.04%.
To `c1cnc(-c2nc(CNCCn3cccn3)cs2)nc1` belongs -8.125%; to `O=C(O)C(F)(F)F.O=C(O)C(F)(F)F.c1ccc(CN2CCc3ncnc(-c4ccncc4)c3CC2)nc1`, -25.56%; to `COCc1cc(N2CCOCC2)n2nccc2n1`, 9.055%.
To `CN(C)c1ncc(-c2cncnc2)c(C2CNCCO2)n1.Cl` (centres undefined) belongs 130%; to `O=C(NCc1cn2c(n1)CN(Cc1nccs1)CC2)C1CCC1.O=C(O)C(F)(F)F`, -3.871%; to `O=C(NCc1cn2c(n1)CN(Cc1cccc(F)c1)CC2)C1CCC1.O=C(O)C(F)(F)F`, -4.288%.
To `CN(Cc1nnc(C2CC2)n1C)C(=O)c1ccnc(OC2CCC2)c1` belongs -6.34%.
With `CCN(CC)[C@@H]1CN(Cc2cnn(C)c2)[C@@H]2COC[C@H]12`, the “Percent Effect” value is reported as 6.266%.
In the case of `Cc1ccc2c(c1)c(CNC(C)Cn1ccnc1)nn2C` (centres undefined) it was 4.186%.
To `NC(=O)C1CCN(C(=O)c2cccn2Cc2cccs2)CC1` belongs 117.1%; to `Cn1c2c(c(=O)n1C)CN(C(=O)c1cccc(F)c1)CCC2`, 83.47%.
To `CS(=O)(=O)N1CCCC12CCN(Cc1nccs1)C2.O=C(O)C(F)(F)F` (centres undefined) belongs -1.689%; to `O=C1C(NCc2nnc3n2CCCC3)CCN1CC(F)(F)F` (centres undefined), -0.8085%.
`CCOC(=O)NC(CNC(=O)CCc1ccccn1)CC(C)C` (centres undefined): the “Percent Effect” value was -10.22%.
To `COc1ccc(-c2cnc(N(C)C)nc2C2CNCCO2)cc1.Cl` (centres undefined) belongs 76.7%; to `O=C(O)C(F)(F)F.O=C(c1ccco1)N1CCCC2(CN(Cc3ccc(F)cc3)CCO2)C1` (centres undefined), -3.961%.
In the case of `Cc1nc(CN2CCCC(c3cnccn3)C2)cs1` (centres undefined) it was 124.4%; in that of `C[C@@H]1CN(C(=O)c2c[nH]c(=O)c(Cl)c2)CC[C@@]1(O)C1CCOCC1`, 3.711%.
In the case of `CC(C)N(C)C(=O)C1CSCN1S(=O)(=O)c1cc(Cl)ccc1Cl` (centres undefined) it was -2.04%; in that of `COC(=O)CN1CCN(c2cccc(C)c2)CC1`, -56.86%.
In the case of `CN(C)C(=O)N1CC[C@@H](O)[C@@H]1Cc1cnn(C)c1`, the “Percent Effect” value was 3.844%.
To `Cc1ccc(O)c(CNC2CCc3nc(C)nn3C2)n1` (centres undefined) belongs 92.84%; to `CCC1CCCCN1S(=O)(=O)c1c(C)noc1C` (centres undefined), -6.559%; to `CN1CCC(N(C)CCC(=O)N2CCN(Cc3cccc(F)c3)CC2)C1` (centres undefined), -12.08%.
To `O=C(NCc1cccs1)[C@H]1CC[C@@H]2[C@@H](CCN2Cc2ccoc2)O1.O=C(O)C(F)(F)F` belongs 94.68%; to `Cc1nn(C)c(C)c1CCC(=O)N1CCc2sccc2C1`, 7.197%; to `O=C(NCCNc1ccccn1)NC1CCOC2(CCCCC2)C1` (centres undefined), -19.85%.
To `CC(C)c1cc(NC(=O)CN2CCC(C(N)=O)CC2)on1` belongs 115.1%; to `COCCN1CCCc2sc(C(=O)Nc3ccc(C)nc3)nc21.O=C(O)C(F)(F)F`, 8.218%; to `N#Cc1ccccc1OCCN1CCCCC1Cn1cncn1` (centres undefined), -1.923%.
`O=C(CO[C@@H]1CC[C@H]2[C@H]1OCCN2Cc1ccccn1)N1CCCC1.O=C(O)C(F)(F)F.O=C(O)C(F)(F)F`: the “Percent Effect” value is reported as -4.207%.
To `Cc1cc(-n2cncn2)n2ncnc2n1` belongs 116%; to `CCc1[nH]c2c(CNc3cncc(C(=O)N(C)C)n3)cc(F)cc2c1C`, -5.745%.
Regarding `COc1cc(C)nc(N2CCN(C(=O)CCc3cccs3)CC2)n1`, the “Percent Effect” value was -2.18%.
Take `COc1ccc(-c2ccoc2)cc1CNC1CCCC1`: the “Percent Effect” value is given as 10.39%.
In the case of `COCc1cccc(C(=O)N2CCCN(C(=O)OCC(C)C)CC2)c1` it was 8.994%; in that of `O=C(c1ccc[nH]1)N1CCc2ncc(Cn3cccn3)n2CC1`, 112.6%; in that of `CCN1CC(C(=O)NC(C)(C)C(=O)OC)CC1=O` (centres undefined), 77.38%.
In the case of `CS(=O)(=O)N1CCCn2nc(CNc3cc(C#N)ccn3)cc2C1` it was 9.255%; in that of `CCCn1c(C)cc(C(=O)CN2C(=O)c3ccccc3CS2(=O)=O)c1C`, -1.519%; in that of `CC(C)(C)C(=O)c1ccsc1NC(=O)CCNC(=O)c1ccco1`, -2.755%.
To `CN(Cc1nc(C(C)(C)C)no1)C1CCS(=O)(=O)C1` (centres undefined) belongs -19.08%.
Consider `CCn1ncc2c1CN(C(=O)c1cc(C)oc1C)CC2COC.O=C(O)C(F)(F)F` (centres undefined), for which the “Percent Effect” value is -2.484%.
In the case of `CC(C)S(=O)(=O)NC(=O)c1cc(-c2cccc(Cl)c2)no1`, the “Percent Effect” value is recorded as -50.72%.
Turning to `CCS(=O)(=O)N1CC(c2nc(-c3ccsc3)no2)C1`, the “Percent Effect” value was -8.132%.
For `Cc1cnn(CC2CN(CCCc3nc4ccccc4o3)CCO2)c1` (centres undefined), the “Percent Effect” value is 130.7%.
In the case of `Cc1nc(C)n(C2CCCN(C(=O)c3csnn3)C2)n1` (centres undefined) it was -2.311%; in that of `CCN1CCCN(S(=O)(=O)c2cc3ccccc3o2)CC1`, -2.661%; in that of `CCC[C@@H]1CN(C(=O)CCc2ccco2)C[C@H]1NS(C)(=O)=O`, -2.62%.
In the case of `OC1CCN(Cc2ccc(CNc3ncc(Cl)cc3F)cc2)CC1` it was 12.54%; in that of `COCCNC(=O)[C@H]1C[C@@H]2CCN(CCc3ccccc3)C[C@H]2O1.O=C(O)C(F)(F)F`, 28.03%; in that of `O=C(Cn1cccn1)N1CCc2[nH]nc(-c3ccc4c(c3)OCO4)c2C1`, 1.932%.
In the case of `COc1ncccc1CN1CCC2(CCCN2S(C)(=O)=O)CC1.O=C(O)C(F)(F)F.O=C(O)C(F)(F)F` it was 2.287%; in that of `COC(=O)N1CCCC(NC(=O)NCc2cccc(C)n2)C1` (centres undefined), -5.43%.
Regarding `Cc1cc(=O)n(CC(=O)Nc2cccc(Cl)c2)nc1C`, the “Percent Effect” value was -4.372%.
For the compound `CCOCC1CN(c2ccc(C)nn2)Cc2cnn(CC)c21.O=C(O)C(F)(F)F.O=C(O)C(F)(F)F` (centres undefined), the “Percent Effect” value worked out at 109.7%.
In the case of `Cc1ccc(N2CC[C@H]3CN(C(=O)c4ccn(C)n4)C[C@H]3C2)nn1.O=C(O)C(F)(F)F` it was -19.75%; in that of `Cc1ccc(C(=O)N2CCc3ncnc(-c4cnn(C)c4)c3CC2)o1`, 96.64%.
In the case of `Cn1cc(CN2CCCN(C(=O)c3cc[nH]n3)CC2)cn1` it was -7.081%; in that of `COC1(CNS(=O)(=O)c2ccccc2Br)CCSC1` (centres undefined), -11.32%.
In the case of `COCCN1CCN(Cc2nc3c(s2)CCCC3)[C@H]2CS(=O)(=O)C[C@H]21`, the “Percent Effect” value was -3.056%.
In the case of `Fc1ccc(OCc2nnc([C@H]3CCN(Cc4cccnc4)C3)o2)cc1`, the “Percent Effect” value is 16.65%.
In the case of `Cc1nc(C)n(CC2CCCCN2CC(=O)Nc2nncs2)n1` (centres undefined) it was -8.145%.
